Experimental findings from PubChem BioAssay (NCI) are described below.

The panel holds about 83,000 compounds, 20% with a hit somewhere; the sample as a whole holds those more often.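 96-well plates, one dose, 48 hours. Percent growth reported; active if below 10.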 Unmarked numbers belong to inactive results. Activity calls are given as the source filed them.

The assay concerns HCT-15 colon. In words: NCI-60 one-dose screen, 48 h (100 = growth as untreated, 0 = no growth, -100 = all killed). As to conditions: 10 µM unless noted.
In the case of `O=C(O)CSCC(=O)Nc1cc(C(F)(F)F)ccc1Cl`, the growth was 103%.
As to `N=C(N)c1nn(C2OC(CO)C(O)C2O)c2nc[nH]c(=O)c12` (stereo not drawn), the growth is 0.318% (active).
Then `CC(C)C(=O)OCCOc1ccc(C(C)(C)C)cc1`, with 100%.
As to `OCCNc1ccccc1`, the growth was 105%.
Then `C/C(=N\Nc1ccc([N+](=O)[O-])cc1[N+](=O)[O-])c1ccc(Br)cc1`, with 97.5%.
Take `O=C(Oc1ccccc1Cl)c1ccc(Cl)cc1Cl`: the growth was 103%.
Take `C=C(C)COc1ccc(C(C)(C)C)cc1`: the growth was 108%.
With `CCC(C)c1c(N)n(S(=O)(=O)c2ccc(C)cc2)oc1=O` (stereo not drawn), the growth was 100%.
Next, `Nc1ccn(C2CC(N)C(CO)O2)c(=O)n1` (stereo not drawn): 71.4%; `CN(CCCN(C)CCC1CCCCC1)CCC1CCCCC1`: 8.41% (active); `O=S(Cc1ccccc1)/C(=C/NC(=S)Nc1cc(Cl)ccc1Cl)c1ccccc1` (stereo not drawn): 107%.
Next, `Cc1c(Cl)cccc1N=C=S`: 107%; `CCCC1OC(c2ccco2)OCC1CC` (stereo not drawn): 97.2%.
With `CN1CCCN(C(c2ccccc2)c2ccc(Br)cc2)CC1` (stereo not drawn), the growth is 63.8%.
With `OCCOc1ccc(-c2cc(-c3ccccn3)nc(-c3ccccn3)c2)cc1`, the growth is 19.1%.
Consider `O=C(Nc1cccc(Cl)c1)c1ccc(Cl)cc1Cl`, for which the growth was 96.3%.
Turning to `CC(=O)Oc1c(Cl)cccc1-c1ccccc1`, the growth was 108%.
As for `C/C=C/C1OCC(CC)C(CCC)O1` (stereo not drawn), the growth is 111%.
As to `COc1cccc(C(=O)O)c1OC`, the growth was 101%.
As for `CC(C)C1CCC(C)C(O)C1` (stereo not drawn), the growth was 107%.
In the case of `COc1cc(CC#N)c([N+](=O)[O-])cc1OC`, the growth was 116%.
Turning to `CCCNS(=O)(=O)c1ccc(Cl)cc1`, the growth was 99.6%.
Then `CCOC(=O)/C(C)=C\c1ccc(OC)c(OC)c1`, with 101%; and `O=C(NCc1ccccc1)c1cccc([N+](=O)[O-])c1`, with 104%; and `OCCc1ccc(Cl)cc1`, with 102%.
In the case of `C/C(=N\O)c1ccccn1`, the growth was 102%.
Next, `CC1(C)OC(=O)CC1=O`: 110%.
As for `O=C1C=Cc2ccccc2/C1=C/c1[nH]c(=O)[nH]c1O`, the growth was 59.7%.
In the case of `Nc1ncnc2c1ncn2C1OC(CO)C2OC21` (stereo not drawn), the growth was 108%.
Regarding `C=CCS(C)(=O)=O`, the growth was 102%.
Then `Cc1ccc(C2CCCCC2)cc1Br`, with 100%; and `Cc1ccc2[nH]c3ccccc3c2c1`, with 79.6%.
Next, `Cc1ccc(/C=N/NC(N)=S)s1`: 109%; `O=S(=O)(O)c1cccnc1`: 114%; `O=C(O)c1ccccc1Cc1ccc2c(c1)CCCC2`: 104%.
On to `Nc1cc(F)ccc1[N+](=O)[O-]`, for which the growth is 102%.
Next, `CCOc1ccc(C(=O)O)cc1`: 95.7%; `CCCCOC(=O)c1ccccc1O`: 104%.
